Data on 140 variants can be found in the emibetuzumab library of Makowski et al. (2022).

Some of the results follow. No count for the full screen is at hand.

B1: VH:VL chains; a variant is named by its letters at X, in order (parent)
chain 1: QVQLVQSGAEVKKPGASVKVSCKASGYTFTDYXMHWVRQAPGQGLEWMGXVNPNXXXTTYNQKFEGRVTMTTDTSTSTAYMELRSLRSDDTAVYYCARXNXLDXWGQGTTVTVSS
chain 2: DIQMTQSPSSLSASVGDRVTITCSVSSSVSSIYLHWYQQKPGKAPKLLIYSTSNLASGVPSRFSGSGSGTDFTLTISSLQPEDFATYYCQVYSGYPLTFGGGTKVEIK

The variants in the assay derive from B1. As to the kind of experiment: yeast display scFab, FACS + sequencing. The conditions noted are these: with MET. In short, it runs like this:
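A yeast surface library of scFab variants carrying heavy-chain CDR mutations went through two magnetic enrichment rounds on Protein A beads coated with HGFR-Fc, then FACS. For sorting, cells were labelled for 3 h at room temperature with 1 nM HGFR-Fc and anti-Myc in PBSB containing 1% milk, and the top 50% of antigen-positive cells were gated. Input and round-3 sorted populations were deep sequenced in two replicates. A sequence was called an antigen binder if it appeared in both antigen-positive samples and a non-binder if it appeared only in the input.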
As for VEGGGYSV, the antigen binding call is on record as “no binding”.
To DAARGSSV belongs “no binding”.
With YRARGSSS the entry was “binds”; with YKARTSSS, “binds”.
With YKARGSSS the entry was “binds”.
In the case of FGAAAVGD, the antigen binding call is given as “no binding”.
For YRARGSAV, the antigen binding call is given as “binds”.
To YKEEDDAV belongs “no binding”; to YKTRDDAV, “no binding”; to YKAKGSAV, “binds”.
With YRAKGSAV the entry was “binds”.
To YRAKGAAV belongs “binds”; to VEERDAVA, “no binding”.
For VEGTSDGD, the antigen binding call is “no binding”.
With VAGTGDVA the entry was “no binding”; with YTKKTFSY, “no binding”.
With YRGRSSLY the entry was “binds”; with YGGRADVY, “no binding”.
With VKGRADLY the entry was “no binding”.
On to YRGRASLY, for which the antigen binding call is “binds”.
As to YRGEAFLY, the antigen binding call is “no binding”.
To YRARSSLY belongs “binds”; to VAATGVSD, “no binding”; to SGEGNSWA, “no binding”.
With DARGGAVV the entry was “no binding”.
With YKRGGAVV the entry was “binds”; with VKREASVV, “no binding”.
With YRGRASVV, the antigen binding call is listed as “binds”.
With FRRGSSVV the entry was “binds”; with FKTKDSVV, “no binding”.
With YKRGSSVV the entry was “binds”; with YAGRADVV, “no binding”.
Turning to YKGAGDVV, the antigen binding call is listed as “no binding”.
Consider DGGENDVF, for which the antigen binding call is “no binding”.
DTTKGDVA: the antigen binding call is listed as “no binding”.
On to DAARGDVV, for which the antigen binding call is listed as “no binding”.
With YRRGSSVV the entry was “binds”; with VRGRDDVV, “no binding”.
For VRGRSSVV, the antigen binding call was “binds”.
For the variant VRRGSSVV, the antigen binding call is given as “binds”.
With VRGRSDWV the entry was “no binding”.
With VRAEASVV the entry was “no binding”; with VATGDDWV, “no binding”; with SKGRSDVS, “no binding”.
With YRAGTAVS the entry was “binds”; with DRAGDAVD, “no binding”; with YRAGTAVD, “binds”.
With DRAGDAVS, the antigen binding call is recorded as “no binding”.
To SAARDFWV belongs “no binding”; to DKEGGDLA, “no binding”; to YRKGASVD, “binds”.
To YRKGSSVD belongs “binds”; to ATGGDDGF, “no binding”; to DTTGSDWA, “no binding”.
YRRGGAAF: the antigen binding call was “binds”.
With DERRSSAF the entry was “no binding”; with SERRSSAF, “no binding”; with VRRRGSAF, “binds”.
To YRKGASAF belongs “binds”; to YERRSSAF, “binds”; to DGGRGDAF, “no binding”.
With DGTGGSGA chain 1 R67H the entry was “no binding”; with YRRRGSAF, “binds”; with FRRRDAAF, “no binding”.
Take YRRRGAAF: the antigen binding call is listed as “binds”.
In the case of VRRRGSLF, the antigen binding call was “binds”.
With DKGEGDGA the entry was “no binding”; with SKAGSDVA, “no binding”.
To YRGRGFWF belongs “binds”.
With YRTRGAWF the entry was “binds”; with YKGRGFWA, “no binding”.
With FRGRGAWF, the antigen binding call was “binds”.
In the case of YRGRSAWF, the antigen binding call is given as “binds”.
To DRGRDAWF belongs “no binding”.
As to FRTGSAWF, the antigen binding call was “no binding”.
In the case of YAGGDDAA, the antigen binding call was “no binding”.
To VEAGTAVA belongs “no binding”.
With YEGTGAVF, the antigen binding call is listed as “no binding”.
With YRGRGAVF the entry was “binds”; with YAGRGDVF, “no binding”; with YRGRGAWF, “binds”.
On to VAREDDWA, for which the antigen binding call is “no binding”.
With YKRGSSVD the entry was “binds”.
With AATTDSVD the entry was “binds”; with YTKTSSVD, “no binding”.
Turning to VATTDSVD, the antigen binding call is recorded as “no binding”.
Take YTRKSSVD: the antigen binding call is reported as “no binding”.
With VARGGSVD the entry was “no binding”; with YTRGASLD, “no binding”.
On to YTEEAAVD, for which the antigen binding call is recorded as “binds”.
With DATTDSVD the entry was “no binding”.
With VKRGSSVD the entry was “binds”; with VKRGSFVD, “no binding”; with DAGGGDWD, “no binding”.
With DAGGADVY the entry was “no binding”.
With YATAADWD, the antigen binding call was “no binding”.
With ATRTDDVF the entry was “no binding”.
With DEGEDAGA the entry was “no binding”; with SEEGSDAS, “no binding”; with YARGTAVD, “no binding”.
To YKRGSFVD belongs “no binding”; to YKRRDSVD, “binds”.
For YKTGDSVD, the antigen binding call was “binds”.
To YKRGSAVD belongs “binds”; to DGGTNSSA, “no binding”.
To DEGGTALA belongs “no binding”; to SEGTGSGD, “no binding”; to FGGEGDGA, “no binding”.
Turning to YKRGSSWD, the antigen binding call is recorded as “binds”.
As for YKRGGSWD, the antigen binding call was “binds”.
To YKTGSSWD belongs “binds”; to YKTGDSWV, “no binding”; to VKRATSWD, “no binding”.
To DGARNFGV belongs “no binding”; to DTGANDWV, “no binding”; to DATGGAAA, “no binding”.
For the variant SKAENAWV, the antigen binding call was “no binding”.
With SAGRGDWD the entry was “no binding”; with SRGANAWD, “no binding”.
With SKGRGAWD the entry was “binds”.
With SRGRGAWD the entry was “binds”; with SKGGSAWD, “no binding”; with SRGRGSWD, “binds”.
As to SAGGGAWV, the antigen binding call is reported as “no binding”.
For SKGRGAWV, the antigen binding call is “binds”.
With DRGRDDLV the entry was “no binding”.
With AATTDDAV the entry was “no binding”; with SGRGNAAD, “no binding”.
With ATTKSDGV the entry was “no binding”; with VEGGTDVA, “no binding”; with DAGTGSGA, “no binding”.
Consider YTRGADVV, for which the antigen binding call is recorded as “no binding”.
With YRRRGVVV the entry was “binds”.
With YRRRGYVV the entry was “binds”; with YERRNDVV, “binds”; with YEGTGDVV, “no binding”.
To YRARGVVV belongs “no binding”; to YRRRGDVV, “binds”.
With SREGGVVV, the antigen binding call is recorded as “no binding”.
For the variant YEGGTDVV, the antigen binding call is recorded as “no binding”.
